The source of these data is PubChem BioAssay (NCI).

Structures are written as SMILES. The panel holds about 83,000 compounds, 20% with a hit somewhere; the sample as a whole holds those more often.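 Assay: single dose, 48 h. Readout: percent growth (0 = no net growth; negative = cell death). Active: <10.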 Values without a mark were called inactive. Activity calls are given as the source filed them.

What all share (assay): NCI-60 one-dose screen, 48 h (100 = growth as untreated, 0 = no growth, -100 = all killed)
Holding throughout (settings): 10 µM unless noted

The test system of test [1] is HCT-15 colon.
Test [2] deals with HT29 colon.
Test [3] has as its system SNB-75 CNS.
In test [4] the test system is SNB-19 CNS.
For test [5], the system named is U251 CNS.
The subject of test [6] is PC-3 prostate.
Test [7] deals with SK-MEL-5 melanoma.
The test system of test [8] is UACC-62 melanoma.
Test [9] relates to LOX IMVI melanoma.
Test [10] relates to SK-MEL-28 melanoma.
Test [11] deals with SK-MEL-2 melanoma.
Test [12] deals with EKVX NSCLC.
The subject of test [13] is SN12C renal.
Test [14] relates to UO-31 renal.
Test [15] concerns TK-10 renal.
In test [16] the test system is CAKI-1 renal.
Test [17] has as its system A498 renal.
For test [18], the system named is CCRF-CEM leukemia.
Test [19] concerns MOLT-4 leukemia.
Test [20] deals with ACHN renal.

Regarding `O=C(CN1CCOCC1)Nc1ccc2ncnc(Nc3ccc(Oc4cccc(F)c4)c(Cl)c3)c2c1`, the growth in [1] is 72.8%; in [2], 83.5%; in test [3], 79.5%; in [4], 73.2%; in [5], 85.7%; in test [6] it was 59.3%. Besides, the growth in [7] is 68.5%; in test [8], 76.7%; in [9] it was 80.4%; in [10] it was 83%; in [11] it was 93.6%; in [12], 29.8%. In addition, the growth was 48.9% in test [13]; 31.6% in [14]; 39.5% in [15]; 38.3% in [16]; 63.2% in test [17]; 82.3% in test [18]. Further, in [19], the growth is 64.8%.

As for `O=C(O)CCCCCCCCCCCCCCC(=O)O`, the growth in test [1] was 104%; in [2], 104%; in test [3], 88.2%; in [4], 99.1%; in test [5], 93.7%; in [6], 92.6%. Moreover, the growth in test [7] is 103%; in test [8], 95.1%; in test [9] it was 98.6%; in [10], 106%; in [11] it was 103%; in test [12], 106%. In addition, the growth in [13] was 93.8%; in [14], 99.8%; in test [15] it was 90.4%; in test [16], 103%; in test [17] it was 76.9%; in [18] it was 96.1%. Moreover, in test [19], the growth was 103%.

On to `COc1ccc(Cn2nc3c(c2-c2cc(OC)c(OC)c(OC)c2)-c2oncc2CC3)cc1`, for which the growth in test [1] is 73.2%; in test [2], 90.4%; in test [3] it was 62.6%; in test [4] it was 91.4%; in test [5] it was 94.4%; in test [6], 80.6%. The growth in [7] was 70.9%; in [8], 86.1%; in [9] it was 80.9%; in [10] it was 91.1%; in [11], 103%; in test [12], 85.6%. Moreover, the growth in test [13] is 93.5%; in test [14] it was 65.8%; in [20] it was 91.9%; in test [16], 65.2%; in test [17], 80.3%; in test [18], 103%. In addition, the growth in test [19] was 77.9%.

In the case of `CCCc1cc2c(cc1Br)OCO2`, the growth in test [1] is 101%; in test [2] it was 100%; in test [3], 99.9%; in test [4], 106%; in [5], 100%; in [6], 85.7%. Further, the growth in test [7] is 99.6%; in [8], 101%; in test [9], 95.2%; in [10], 105%; in [11], 98%; in [12], 94.4%. Also, the growth in [13] is 97.3%; in test [14], 95%; in test [15], 100%; in [16] it was 104%; in [17], 98.6%; in test [19] it was 110%.

For the molecule `CN1CCN(CCCNc2nccc(-c3c(-c4ccc(F)c(O)c4)nc4sccn34)n2)S1(=O)=O`, the growth in test [1] is 108%; in test [2], 57.7%; in test [3], 122%; in [4], 114%; in test [5] it was 106%; in test [6], 86.9%. The growth in [7] was 72.6%; in test [8] it was 11.5%; in [9], 50.7%; in test [10], 12.8%; in test [11] it was -1.07% (active); in [12] it was 106%. Further, the growth in test [13] is 85.1%; in test [14], 110%; in [15], 133%; in test [16], 95.5%; in test [17], 134%; in [18] it was 76%. Besides, the growth in [19] is 82.5%.

Take `C/C(=C(/c1ccccc1)c1ccc(OCC(O)CNCCN2CCOCC2)cc1)c1ccccc1` (stereo not given): the growth in [1] was 4.47% (active); in test [2] it was 3.2% (active); in test [3] it was 65.8%; in test [4], 91.2%; in test [5] it was 32.6%; in test [6] it was 65.4%. Further, the growth in [7] is 29%; in [8], 62.8%; in test [9] it was 18.7%; in test [10], -86.2% (active); in test [11] it was 94.9%; in test [12] it was 82.8%. In addition, the growth in [13] is 76.1%; in [14] it was 69.2%; in test [20], 81.4%; in test [16] it was 67.9%; in [17], 79.9%; in [18], 56.5%. Besides, the growth in [19] is 41%.

In the case of `COc1cc(OC)c(/C=C/C(=O)c2ccc(Nc3ncnc4ccccc34)cc2)c(OC)c1`, the growth is 9.75% (active) in test [1]; -62.4% (active) in test [2]; -38.9% (active) in [3]; 12.9% in test [4]; -9.02% (active) in test [5]; 12% in test [6]. The growth in test [7] is -42.4% (active); in test [8], -50% (active); in [9], 3.48% (active); in [10], -26.4% (active); in test [11], 7.01% (active); in test [12], 2.86% (active). In addition, the growth in test [13] was 25.3%; in [14] it was -15.8% (active); in test [20], 22.8%; in [16], 17.8%; in test [17], -26.4% (active); in test [18] it was 1.37% (active). In test [19], the growth was 12.7%.

In the case of `CC(=O)CCSc1ccc(OC(C)=O)cc1`, the growth in test [1] was 101%; in [2] it was 90.1%; in [3] it was 86.8%; in [4], 97.8%; in [5] it was 95.3%; in test [6], 83.8%. Also, the growth was 96.1% in test [7]; 93.1% in test [8]; 98.1% in test [9]; 107% in test [10]; 99.5% in test [11]; 105% in [12]. In addition, the growth in test [13] is 101%; in [14], 87.3%; in test [15] it was 96.3%; in test [20], 103%; in test [17], 95.8%; in [19], 94.1%.
